Only some compounds are listed: those with a hit (about 4.3% of all), similar ones and a draw of the others.
Yeast superoxide: yeast age-related superoxide inhibition as caloric restriction mimetic; S. cerevisiae aged cells, superoxide DHE fluorescence; hits give low values; superoxide response (% of plate mean), % at 10 µM; 330,000 compounds, 0.18% hits; AID 2690;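 active means superoxide response under a set limit, about three screen SD below normal, cut at about 65% in these data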;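 further: yeast aged for seven days with compound at 30 °C before DHE staining; 100% = average MFI of all compound-treated wells on the plate with controls excluded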
GRIN3A LBD mod: modulates the human NR3A ligand-binding domain; Tm shift relative to glycine control, % at 25 µM; 340,000 compounds, 2.5% hits; NR3A LBD differential scanning fluorimetry, Tm shift; 0% = protein alone, 100% = glycine-bound protein; AID 1259313;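 active means melting temperature shift of at least 10% of the positive control shift, at one fixed dose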
NALP1 inh: NALP1 inhibition; S. cerevisiae NALP1/ASC/caspase-1 growth, X-gal OD620, 72 h; inhibition, % at 10 µM; 280,000 compounds, 0.61% hits; AID 2071; in the data active means inhibition mostly above about 24%, no sharp cut-off; inactive means mostly below about 32%
UBC13 polyUb: inhibitors of human UBC13 polyubiquitin chain formation; TR-FRET; inhibition, % at 20 µM; 330,000 compounds, 0.47% hits; AID 485273; in the data active means inhibition above about 45%, passing the limit was not always enough
Target sequence (P61088 whole entry, looked up): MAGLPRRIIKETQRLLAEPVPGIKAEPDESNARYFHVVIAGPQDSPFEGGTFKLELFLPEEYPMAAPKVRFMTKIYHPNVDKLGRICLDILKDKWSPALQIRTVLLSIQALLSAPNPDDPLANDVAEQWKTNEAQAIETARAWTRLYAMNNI
dFosB activator: enhances mouse delta FosB homodimer DNA binding. P13346. purified delta FosB, TAMRA-CDK5 oligo fluorescence polarization; percent of positive-control signal above neutral wells. activation, % at 25 µM. 340,000 compounds, 0.99% hits. AID 493131;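 active means mean activation above about 17%, with every replicate also reaching it, limit read from the data, passing the limit was not always enough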
Target sequence (P13346 whole entry, looked up): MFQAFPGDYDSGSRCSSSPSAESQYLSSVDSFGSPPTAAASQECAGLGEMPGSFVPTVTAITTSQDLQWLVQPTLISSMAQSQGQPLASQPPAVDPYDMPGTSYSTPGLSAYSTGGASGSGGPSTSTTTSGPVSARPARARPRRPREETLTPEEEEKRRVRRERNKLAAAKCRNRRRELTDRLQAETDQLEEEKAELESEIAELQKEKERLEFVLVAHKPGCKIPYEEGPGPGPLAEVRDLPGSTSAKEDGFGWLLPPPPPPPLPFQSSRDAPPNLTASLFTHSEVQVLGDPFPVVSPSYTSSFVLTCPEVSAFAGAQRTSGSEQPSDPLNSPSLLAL
* marks the source's active call; other numbers are inactive results; i = inactive; ? = inconclusive; . = no result given.

SMILES	Yeast superoxide	GRIN3A LBD mod	NALP1 inh	UBC13 polyUb	dFosB activator
Cc1cc2occ(CC(=O)N(CC(C)C)c3c(N)n(Cc4ccccc4)c(=O)[nH]c3=O)c2cc1C	108	-3	.	-3	-13
O=C1CCC(C(=O)Nc2cccc(S(=O)(=O)Nc3ccccc3F)c2)=NN1	104	13*	.	9	-1
CC(=NNC(=O)c1ccc(NS(=O)(=O)c2cccs2)cc1)c1ccc(OCC(N)=O)cc1	90	-1	.	4	-3
CCC(C)NC(=O)C1CCC(CNS(=O)(=O)c2ccc3c(c2)N(C(C)=O)CCO3)CC1 (stereo unspecified)	84	0	5	0	0
S=c1[nH]c2cc3ccccc3cc2[nH]1	97	26*	-7	-27	0
COC(=O)N/N=C/c1c[nH]c2ccccc12	100	-14	26	15	-3
CCOC(=O)c1c(-c2ccc(C)cc2)cn2ccccc12	68	-16	1	9	6
Cc1cccc(-n2nnc3c(=O)n(Cc4ccccn4)cnc32)c1	90	-1	-3	2	-6
CCCN=C1N(CC)C[C@@H]2[C@@H]3C(=O)N(Cc4ccccc4)C(=O)[C@@H]3[C@](Cc3ccccc3)(C(=O)OC)N12	98	13*	.	.	1
COc1ccc(N/C=C/C(=O)c2ccc(C)cc2)c([N+](=O)[O-])c1	99	20*	.	-43	-4
O=C(N/N=C/c1ccc(O)cc1O)C(=O)N/N=C/c1ccc(O)cc1O	93	36*	15	14	5
COc1ccc(OC)c(N(CC(=O)NC2CCCCCC2)S(=O)(=O)c2ccc(C)cc2)c1	91	-7	5	4	-8
O=C(CC1Sc2ncnn2C1=O)Nc1ccc(Br)cc1 (stereo unspecified)	100	0	85*	0	-10
CCCCn1c(=O)c(-c2ccccc2)c(O)c2ccccc21	104	1	4	4	-7
CCOC(=O)C1=C(COC(=O)CNS(=O)(=O)c2c(F)cc(F)cc2Br)NC(=O)NC1C (stereo unspecified)	.	-1	.	.	-2
CC(C)CCNC(=O)CN(Cc1ccc(F)cc1)C(=O)CCC(=O)Nc1ccccn1	89	-3	10	2	-4
COc1ccc(Cl)cc1NC(=O)CN(C)C(=O)c1sccc1-c1ccccc1	100	-16	.	10	-13
C/C(=N\Nc1cccc([N+](=O)[O-])c1)c1ccccc1O	108	31*	10	-1	-6
COc1cc(C(=O)O)c2ccccc2n1	91	-1	-2	-9	-8
COc1ccc(C(=O)NCC(=O)NCc2ccncc2)cc1	74	1	.	6	-2
COc1cccc(NC(=O)Cc2ccccc2)c1	104	10*	9	7	-2
COc1cccc(NC(=O)Nc2nnc(CC(=O)Nc3ccccc3)s2)c1	112	23*	.	-10	?
CC1=Nc2ccccc2/C1=C\c1sc(Nc2ccc(C)cc2)nc1O	94	21*	11	-2	-15
COc1cc(-c2nnc(SCC(=O)N(C)C3CCS(=O)(=O)C3)o2)cc(OC)c1OC (stereo unspecified)	87	0	9	0	-1
O=C(NCCS(=O)(=O)N1CCN(c2ccccc2F)CC1)c1ccc2c(c1)OCO2	102	31*	.	4	-1
SMILES	Yeast superoxide	GRIN3A LBD mod	NALP1 inh	UBC13 polyUb	dFosB activator
CS(=O)(=O)Nc1ccc(C(=O)Nc2ccccc2-c2ccccc2)cc1	95	-1	16	-13	0
C/C(=N/NS(=O)(=O)c1ccc(C)cc1C)c1c[nH]c2ccccc12	107	11*	7	12	-13
O=C(O)Cc1cn(-c2ccccc2)nc1-c1ccc(Cl)cc1	148	12*	-3	-10	-12
O=C(N/N=C/c1c[nH]c2ccccc12)C1COc2ccccc2O1 (stereo unspecified)	106	28*	24	5	2
CCOc1cccc(C(=O)NC(=S)Nc2cccc(NC(=O)c3ccccc3Cl)c2)c1	110	16*	0	-2	-6
Cc1ccc(C(=O)Nc2cccc(-c3cnc4ccccc4n3)c2)cc1	86	0	14	2	-9
Cn1[nH]cc(C=NC(N)=O)c1=O	.	-2	.	.	-4
O=C(COc1ccccc1)Nc1ccc2c(c1)Cc1cc(NC(=O)COc3ccccc3)ccc1-2	81	23*	13	-10	-2
O=C(CCc1ccc(S(=O)(=O)N2CCOCC2)cc1)OCC(=O)c1ccccc1	103	2	.	-4	-4
O=C(O)c1ccccc1-c1ncc(-c2ccccc2)o1	104	-1	.	3	1
Cc1cccc(NC(=O)CCC(=O)N2CCOCC2)n1	79	-2	.	1	-2
O=C(CCN1C(=O)/C(=C/c2ccc(F)cc2)SC1=S)NCCc1ccc(O)cc1	115	16*	-1	-10	68*
COCCN1CCN(C(=O)C2CCC(=O)N(Cc3ccccc3OC)C2)CC1 (stereo unspecified)	104	4	17	0	0
COc1cc(CCC(=O)NCCc2ccc(F)cc2)cc(OC)c1OC	98	-1	11	-5	-1
Cc1ccc(C(C)C)c(OCCCN(C)Cc2ccccc2)c1	101	0	36	15	-10
N#Cc1c(N)nc2c(c1-c1ccncc1)CCCCC2	97	-1	-7	2	-3
CC(=O)Nc1ccc2oc(-c3ccccc3)nc2c1	115	-2	-32	16	-18
COc1cccc(NC(=O)Nc2ccc(C)c(Cl)c2)c1	103	34*	5	-6	-2
COc1ccc2c(Cl)c(C(N)=O)sc2c1	89	34*	36	-1	-11

Screening results (PubChem BioAssay)
